From the supplement of paper PMC12024424
Structures can show the parent of a compound that is named as a salt.

Tests used:
[1] = tested on: Staphylococcus aureus Sa2 (MRSA, cystic fibrosis isolate); assay: growth reduction vs untreated control (OD550); higher = stronger antibacterial activity; conditions: 0.1 mM; 24 h
Protocol: (§1)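 Single-dose screen of the MedChem Express Drug Repurposing Library (0.1 mM, 1% DMSO) against planktonic MRSA S. aureus Sa2 (CF isolate) in TSB in 96-well plates, 37 °C aerobic, 24 h. Assays were run in triplicate and repeated twice.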

[2] = tested on: Staphylococcus aureus Sa2 (MRSA, cystic fibrosis isolate); assay: growth reduction vs untreated control (viable cell count); higher = stronger antibacterial activity; extreme values may be limits of the assay; conditions: 0.1 mM; 24 h
Protocol: as §1

SMILES	growth reduction [1]	growth reduction [2]
C1=N/C2=N/c3ccc(OCCN4CCCC4)c(c3)COC/C=C/COCc3cccc(c3)C(=C1)N2 [Pacritinib]	100%	100%
CC(C)(C(=O)NCC(F)(F)C(F)(F)F)C(=O)N[C@@H]1C(=O)Nc2ccccc2-c2ccccc21	100%	90%
CC/C(=C(/CC)c1ccc(O)cc1)c1ccc(O)cc1 [Diethylstilbestrol]	100%	100%
CCCCCCCCc1ccc(CCC(N)(CO)CO)cc1 [Fingolimod]	100%	100%
CCOc1nc2cccc(C(=O)OC(C)OC(=O)OC3CCCCC3)c2n1Cc1ccc(-c2ccccc2-c2nn[nH]n2)cc1 (configuration not stated) [Candesartan Cilexetil]	100%	100%
C=Cc1cc(O)cc2nc(-c3ccc(O)c(F)c3)oc12 [Prinaberel]	100%	100%
CCCCc1oc2ccccc2c1C(=O)c1cc(I)c(OCCN(CC)CC)c(I)c1 [Amiodarone (hydrochloride)]	100%	98%
CCCSc1nc(N[C@@H]2C[C@H]2c2ccc(F)c(F)c2)c2nnn([C@@H]3C[C@H](OCCO)[C@@H](O)[C@H]3O)c2n1 [Ticagrelor]	100%	98%
CC1(C)CCC(C)(C)c2cc(NC(=O)c3ccc(C(=O)O)cc3)ccc21 [Tamibarotene]	95.5%	100%
NC(=O)C1=C(O)[C@@]2(O)C(=O)C3=C(O)c4c(O)cccc4C[C@H]3C[C@H]2CC1=O [Incyclinide]	100%	100%
Cc1cc(C2CCCCC2)n(O)c(=O)c1 [Ciclopirox]	99.3%	100%
O=C(O)CNC(=O)c1nc(Cl)c2ccccc2c1O	100%	100%
O=C(O)c1ccc(-n2nc(-c3ccccc3O)nc2-c2ccccc2O)cc1 [Deferasirox]	96.2%	99%
CCCCCOc1ccccc1/C(=C\SC)n1ccnc1 [Neticonazole]	100%	100%
O=c1[nH]cc(F)c(=O)[nH]1 [5-Fluorouracil]	97.1%	100%
CC(C)COc1ccc(CNC(=O)N(Cc2ccc(F)cc2)C2CCN(C)CC2)cc1 [Pimavanserin tartrate]	100%	100%

SMILES	growth reduction [1]	growth reduction [2]
Clc1ccc(C(Cn2ccnc2)OCc2ccc(Sc3ccccc3)cc2)c(Cl)c1 (configuration not stated) [Fenticonazole (Nitrate)]	100%	100%
CC(C)c1cc(Oc2c(Br)cc(NC(=O)CC(=O)O)cc2Br)ccc1O [Eprotirome]	99.3%	100%
NC(=O)c1cccc2cn(-c3ccc([C@@H]4CCCNC4)cc3)nc12 [Niraparib (tosylate)]	99.5%	99%
C=CC(=O)Nc1cccc(Oc2nc(Nc3ccc(N4CCN(C)CC4)c(F)c3)nc3[nH]ccc23)c1 [Avitinib (maleate)]	100%	99%
CC(C)(C)c1ccc(C(O)CCCN2CCC(C(O)(c3ccccc3)c3ccccc3)CC2)cc1 (configuration not stated) [Terfenadine]	100%	100%
CC(=O)[C@]1(O)Cc2c(O)c3c(c(O)c2[C@@H](O[C@H]2C[C@H](N)[C@H](O)[C@H](C)O2)C1)C(=O)c1ccccc1C3=O [Idarubicin (hydrochloride)]	98.1%	100%
CCCc1nc2c(C)cc(-c3nc4ccccc4n3C)cc2n1Cc1ccc(-c2ccccc2C(=O)O)cc1 [Telmisartan]	91.8%	100%
CCOC(=O)Nc1ccc(NCc2ccc(F)cc2)nc1N [Flupirtine (Maleate)]	100%	96%
Clc1ccc(C(Cn2ccnc2)OCc2c(Cl)cccc2Cl)c(Cl)c1 (configuration not stated) [Isoconazole (nitrate)]	100%	100%
C1CCC(C(CC2CCCCN2)C2CCCCC2)CC1 (configuration not stated) [Perhexiline maleate]	100%	100%
CCCCN(CCCC)CCC(O)c1cc2c(Cl)cc(Cl)cc2c2cc(C(F)(F)F)ccc12 (configuration not stated) [Halofantrine hydrochloride]	100%	94%
O=C(NC(=Nc1cc(C(F)(F)F)[nH]n1)Nc1cc(F)cc(Cl)c1)c1cccc(Cl)c1 [Parimifasor]	100%	100%
CSc1ccc(C(=O)/C=C/c2cc(C)c(OC(C)(C)C(=O)O)c(C)c2)cc1 [Elafibranor]	91.6%	95%
CC(C(=O)O)c1ccc2c(c1)CC(=O)c1ccccc1S2 (configuration not stated) [Zaltoprofen]	96.7%	98%
CC(=O)OCC(=O)[C@@]1(O)CC[C@H]2[C@@H]3CCC4=CC(=O)C=C[C@]4(C)[C@H]3C(=O)C[C@@]21C [Prednisone acetate]	97.7%	100%
